Test results from PubChem BioAssay (NCI).
The panel holds about 83,000 compounds, 20% with a hit somewhere; the sample as a whole holds those more often.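 A percent growth of 40 corresponds to 60% growth inhibition; 0 means no net growth; -100 means all cells died. Active threshold: below 10.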 A number with no mark means an inactive call. The source made the active and inactive calls.

Columns and labels:
Assay in all cases: NCI-60 one-dose screen, 48 h (100 = growth as untreated, 0 = no growth, -100 = all killed)
Details in all cases: 10 µM unless noted
[1] = tested on: NCI-H23 lung
[2] = tested on: NCI-H226 lung
[3] = tested on: NCI-H322M lung
[4] = tested on: HOP-62 NSCLC
[5] = tested on: NCI-H460 lung
[6] = tested on: HOP-92 NSCLC
[7] = tested on: NCI-H522 lung
[8] = tested on: A549/ATCC NSCLC
[9] = tested on: 786-0 renal
[10] = tested on: COLO 205 colon

For `CCOC(=O)CC1CSC(N/N=C/c2ccc(-n3cccn3)cc2)=N1` (stereo not given), the growth [1] was 101%, the growth [2] was 95% and the growth [3] was 104%. It also gave a growth [4] of 105%, a growth [5] of 107% and a growth [6] of 99.3%. The growth [7] was 99.1%, the growth [8] was 93.1% and the growth [9] was 108%. For the same molecule, the growth [10] was 126%.
`O=C(NCCNc1nccc(-c2c(-c3cccc(F)c3)nc3sccn23)n1)c1ccc(Cl)cc1` showed a growth [1] of 73.5%, a growth [2] of 51.2% and a growth [3] of 66.3%. For the same molecule, the growth [4] was 91.9%, the growth [5] was 35.8% and the growth [6] was 87.1%. For the same molecule, the growth [7] was 68.4%, the growth [8] was 34.8% and the growth [9] was 54.6%. The growth [10] was 29.8%.
Molecule `O=C(c1nnc(Nc2ccccc2Br)o1)c1c[nH]c2ccccc12` has a growth [1] of 88.1%, a growth [2] of 85.6% and a growth [3] of 94.6%. The growth [4] was 79.2%, the growth [5] was 99.2% and the growth [6] was 97.9%. It also gave a growth [7] of 98.2%, a growth [8] of 88.2% and a growth [9] of 103%. It also gave a growth [10] of 98.9%.
Work on `Nc1nc(Nc2ccccc2SSc2ccccc2Nc2nc(N)nc(-c3cccs3)n2)nc(-c2ccsc2)n1` yielded a growth [1] of 59.5%, a growth [2] of 85.2% and a growth [3] of 90.6%. The growth [4] was -41.2% (active), the growth [5] was 55.9% and the growth [6] was 104%. The growth [7] was 85.3%, the growth [8] was 18.4% and the growth [9] was 93.6%. It also gave a growth [10] of 97.8%.
In the case of `N#Cc1c(NC(=O)NCc2ccccc2)sc2c1CCCC2`, the growth [1] is reported as 29%, the growth [2] is reported as 29.5% and the growth [3] is reported as 42.2%. The growth [4] was 40.2%, the growth [5] was 2.62% (active) and the growth [6] was 42%. It also gave a growth [7] of 21.9%, a growth [8] of 28.5% and a growth [9] of 35.6%. It also gave a growth [10] of 10.1%.
`C=C(C)[C@@H]1CC[C@]2(CN)CC[C@]3(C)[C@H](CC[C@@H]4[C@@]5(C)CCCNC(C)(C)[C@@H]5CC[C@]43C)[C@@H]12` was tested, and the growth [1] was 10.5%, the growth [2] was 53.9% and the growth [3] was -42.7% (active). The growth [4] was 21.2%, the growth [5] was -78.3% (active) and the growth [6] was -29.4% (active). The growth [7] was -31% (active), the growth [8] was -68.4% (active) and the growth [9] was -97.2% (active). For the same molecule, the growth [10] was -71.2% (active).
Molecule `C=CCn1c(-c2ccc(-c3nc4ccc(C)cc4[nH]3)cc2)n[nH]c1=S` has a growth [1] of 94.6%, a growth [2] of 94.1% and a growth [3] of 102%. It also gave a growth [4] of 97.7%, a growth [5] of 105% and a growth [6] of 117%. For the same molecule, the growth [7] was 90.7%, the growth [8] was 99.2% and the growth [9] was 107%. For the same molecule, the growth [10] was 120%.
In the case of `Nc1c(C(=O)Nc2cccc3cnccc23)sc2nc3c(cc12)C(=O)CCC3`, the growth [1] is reported as 92.6%, the growth [2] is reported as 92.7% and the growth [3] is reported as 102%. For the same molecule, the growth [4] was 90.5%, the growth [5] was 78.2% and the growth [6] was 80.5%. It also gave a growth [7] of 40.4%, a growth [8] of 87.4% and a growth [9] of 91.3%. It also gave a growth [10] of 108%.
Work on `COc1ccc(N2CCN(c3ccc(NC4=C(Cl)C(=O)c5ncccc5C4=O)cc3)CC2)cc1` yielded a growth [1] of 26.2%, a growth [2] of 52.8% and a growth [3] of 46.9%. For the same molecule, the growth [4] was 56.2%, the growth [5] was 17.6% and the growth [6] was 85.8%. The growth [7] was 43.8%, the growth [8] was 36.1% and the growth [9] was 80.1%. It also gave a growth [10] of 43%.
`COC(=O)/C=C1\S/C(=N\NC(=O)c2cc3ccc2/C=C\c2ccc(cc2)/C=C\3)N(Cc2ccccc2)C1=O` gave a growth [1] of 77.4%, a growth [2] of 64.8% and a growth [3] of 93.3%. It also gave a growth [4] of 77.2%, a growth [5] of 93.7% and a growth [6] of 75.5%. For the same molecule, the growth [7] was 15.9%, the growth [8] was 77% and the growth [9] was 49.6%. It also gave a growth [10] of 72.7%.
With `O=C(CCN1CCCC1)Nc1ccc2c(NCCc3ccccc3)c3ccccc3nc2c1` the growth [1] was -40.2% (active), the growth [2] was -19.8% (active) and the growth [3] was -19% (active). The growth [4] was -9.1% (active), the growth [5] was -64.8% (active) and the growth [6] was -14.5% (active). For the same molecule, the growth [7] was -33.4% (active), the growth [8] was -5.65% (active) and the growth [9] was -12.4% (active). The growth [10] was -37.5% (active).
With `NS(=O)(=O)c1ccc(CCn2c(SCC(=O)c3ccc(Cl)cc3)nc3ccccc3c2=O)cc1` the growth [1] was 95.2%, the growth [2] was 104% and the growth [3] was 96.3%. The growth [4] was 96.1%, the growth [5] was 105% and the growth [6] was 109%. It also gave a growth [7] of 96.7%, a growth [8] of 103% and a growth [9] of 92.4%. For the same molecule, the growth [10] was 113%.
Work on `CNC(=O)c1cccc(Cn2nc(C)c(NC(=O)c3ccc(COc4ccc(C(F)(F)F)cc4C)cc3)c2C)c1` yielded a growth [1] of 47.3%, a growth [2] of 44.6% and a growth [3] of 88%. For the same molecule, the growth [4] was 46.3%, the growth [5] was 47.7% and the growth [6] was 80%. The growth [7] was 33%, the growth [8] was 31.1% and the growth [9] was 54.8%. For the same molecule, the growth [10] was 42.7%.
`CC1(C)NCCC[C@]2(C)[C@H]3CC[C@@H]4[C@H]5[C@H](C(=O)/C=C/c6ccco6)CC[C@]5(CO)CC[C@@]4(C)[C@]3(C)CC[C@@H]12` showed a growth [1] of 89.1%, a growth [2] of 94.8% and a growth [3] of 92.6%. For the same molecule, the growth [4] was 91.8%, the growth [5] was 56.2% and the growth [6] was 70.1%. It also gave a growth [7] of 88.3%, a growth [8] of 87.2% and a growth [9] of 74.4%. For the same molecule, the growth [10] was -2.99% (active).
`CC1(C)CC(=O)C2=C(C1)N(c1ccc(F)cc1F)C(N)=C(C#N)C2c1cc(Br)ccc1F` (stereo not given) showed a growth [1] of 86.7%, a growth [2] of 103% and a growth [3] of 95.4%. For the same molecule, the growth [4] was 89.9%, the growth [5] was 95% and the growth [6] was 119%. It also gave a growth [7] of 80.7%, a growth [8] of 79.3% and a growth [9] of 98.6%. It also gave a growth [10] of 118%.
`NS(=O)(=O)c1ccc(CCN2C(=O)C3C(C2=O)C2(Cl)C(Cl)=C(Cl)C3(Cl)C2(Cl)Cl)cc1` (stereo not given) gave a growth [1] of 92.9%, a growth [2] of 101% and a growth [3] of 104%. The growth [4] was 104%, the growth [5] was 104% and the growth [6] was 47.6%. For the same molecule, the growth [7] was 91%, the growth [8] was 101% and the growth [9] was 95.3%. The growth [10] was 108%.
Work on `CC(C)c1ccc(Nc2ccc3c(OCCCN4CCN(C)CC4)cccc3n2)cc1` yielded a growth [1] of 70.8%, a growth [2] of 83.9% and a growth [3] of 82.6%. For the same molecule, the growth [4] was 64.1%, the growth [5] was 52.1% and the growth [6] was 56.5%. The growth [7] was 83.2%, the growth [8] was 51.5% and the growth [9] was 46.5%. The growth [10] was -65.1% (active).
Molecule `N/C(=N\C(N)=N\c1nc2ccccc2s1)c1cnccn1` has a growth [1] of 19.8%, a growth [2] of 22.5% and a growth [3] of 25.1%. The growth [4] was 40.2%, the growth [5] was 11.8% and the growth [6] was 47%. The growth [7] was 22.4%, the growth [8] was 21.1% and the growth [9] was 23.4%. The growth [10] was 16.2%.
Molecule `N#Cc1c(-c2ccccc2)nc2c(c(-c3ccccc3)nn2-c2ccccc2)c1-c1ccc(O)cc1` has a growth [1] of 44.1%, a growth [2] of 54% and a growth [3] of 66.9%. For the same molecule, the growth [4] was 25.3%, the growth [5] was 9.14% (active) and the growth [6] was 50.1%. For the same molecule, the growth [7] was 0.943% (active), the growth [8] was 41.4% and the growth [9] was 3.44% (active). It also gave a growth [10] of 41.9%.
Molecule `CCOC(=O)[C@@H]1CCCN(S(=O)(=O)c2ccc(S(=O)(=O)N(CC)CC)c(F)c2)C1` has a growth [1] of 45.3%, a growth [2] of 72.6% and a growth [3] of 90.2%. It also gave a growth [4] of 74.6%, a growth [5] of 81.2% and a growth [6] of 67.4%. The growth [7] was 65.3%, the growth [8] was 86.2% and the growth [9] was 70.7%. It also gave a growth [10] of 83.9%.
`COc1cc(-c2n/c(=C\c3c(O)[nH]c4ccc(Cl)cc34)cc3c2=Nc2ccccc2-3)ccc1F` gave a growth [1] of 17.2%, a growth [2] of 60.5% and a growth [3] of 66.5%. For the same molecule, the growth [4] was 3.23% (active), the growth [5] was 0.147% (active) and the growth [6] was -26.3% (active). For the same molecule, the growth [7] was 3.18% (active), the growth [8] was -52.2% (active) and the growth [9] was -56.8% (active). The growth [10] was 7.9% (active).
Work on `Cc1c(C)c([N+](=O)[O-])c(C)c([N+](=O)[O-])c1C` yielded a growth [1] of 116%, a growth [2] of 108% and a growth [3] of 115%. The growth [4] was 121%, the growth [5] was 112% and the growth [6] was 79.2%. For the same molecule, the growth [7] was 77.2%, the growth [8] was 98.2% and the growth [9] was 95.4%. For the same molecule, the growth [10] was 122%.
`O=S(=O)(NCCCNc1nccc(-c2c(-c3cccc(F)c3)nc3sccn23)n1)c1cccc2ccccc12` gave a growth [1] of 66.2%, a growth [2] of 36.8% and a growth [3] of 81.6%. It also gave a growth [4] of 80.7%, a growth [5] of 19.8% and a growth [6] of 94.6%. The growth [7] was 56.3%, the growth [8] was 45.6% and the growth [9] was 52.9%. The growth [10] was 21.5%.
`COc1cc2oc(-c3cccc(C(=O)Nc4ccc(Cl)cc4)c3)cc(=O)c2c(O)c1OC` gave a growth [1] of 72.6%, a growth [2] of 66.4% and a growth [3] of 58.4%. For the same molecule, the growth [4] was 0.268% (active), the growth [5] was 20.5% and the growth [6] was 10.5%. It also gave a growth [7] of 60.4%, a growth [8] of 47.5% and a growth [9] of 38.7%. It also gave a growth [10] of 74%.
For `O=C(Nc1ccccc1C(=O)N/N=C(\c1ccccc1)c1ccccn1)c1ccc(F)cc1`, the growth [1] was 28.2%, the growth [2] was 27.4% and the growth [3] was 25.9%. For the same molecule, the growth [4] was 12.6%, the growth [5] was 6.06% (active) and the growth [6] was 69.1%. For the same molecule, the growth [7] was 22.7%, the growth [8] was 15.6% and the growth [9] was -8.12% (active). The growth [10] was 10.6%.
In the case of `COc1ccc(NC(N)=NCCCOc2ccc(F)cc2)cc1`, the growth [1] is reported as 64.4%, the growth [2] is reported as 91% and the growth [3] is reported as 88.1%. The growth [4] was 74.2%, the growth [5] was 101% and the growth [6] was 80.8%. For the same molecule, the growth [7] was 85.5%, the growth [8] was 73.1% and the growth [9] was 89.1%. The growth [10] was -0.958% (active).
